“And” between values parts separate entries of the source, which are not always exact repeats. Equal values may be shown once. The source holds several records for some structures; these can differ, active in one and inactive in another. The source made the active and inactive calls. Unless noted, calls come from the whole dose curve; as a rule, active = well fitted curve in the direction sought with a large enough effect in the repeat runs; inconclusive = weak or mixed curves; inactive = no such curve, though single readings can be large; an effect the other way counts as inactive or inconclusive.
Experiments:
[1] = qHTS assay to identify small molecule antagonists of the glucocorticoid receptor (GR) signaling pathway - cell viability counter screen (AID 720693); note: nearly all actives have a fitted effect of over 55% in size
[2] = qHTS assay for identifying genotoxic compounds that show differential cytotoxicity against isogenic chicken DT40 cell lines with known DNA damage response pathways - wild type cell line (AID 743012); note: nearly all actives have a fitted effect of over 60% in size; note: potency is the fitted concentration of half-maximal effect
How it was run: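 Using parental DT40 (300 cells/well), compounds delivered in DMSO incubate 40 h at 37 C/5% CO2. CellTiter-Glo reagent then stands 30 min at room temperature, and luminescence gives cell viability.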

[3] = qHTS assay for identifying genotoxic compounds that show differential cytotoxicity against isogenic chicken DT40 cell lines with known DNA damage response pathways - Rev3 mutant cell line (AID 743014); note: nearly all actives have a fitted effect of over 55% in size; note: potency is the fitted concentration of half-maximal effect
[4] = qHTS assay for identifying genotoxic compounds that show differential cytotoxicity against isogenic chicken DT40 cell lines with known DNA damage response pathways - Rad54/Ku70 mutant cell line (AID 743015); note: nearly all actives have a fitted effect of over 60% in size; note: potency is the fitted concentration of half-maximal effect
[5] = qHTS assay to identify small molecule antagonists of the androgen receptor (AR) signaling pathway - cell viability counter screen (AID 743033; note: nearly all actives have a fitted effect of over 45% in size)
[6] = qHTS assay to identify small molecule antagonists of the androgen receptor (AR) signaling pathway using the MDA cell line - cell viability counter screen (AID 743041; note: nearly all actives have a fitted effect of over 45% in size; note: potency is the fitted concentration of half-maximal effect)
How it was run: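 MDA-kb2 AR-luc cells (MMTV-luciferase, AR/GR responsive) treated with compounds plus R1881 agonist for 16 h at 37C. CellTiter-Fluor added at 15.5 h; fluorescence read after 30 min in the same wells.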

[7] = qHTS assay to identify small molecule antagonists of the thyroid receptor (TR) signaling pathway - cell viability counter screen (AID 743064); note: nearly all actives have a fitted effect of over 50% in size; note: potency is the fitted concentration of half-maximal effect
How it was run: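 GH3.TRE-Luc rat pituitary cells dosed after 4 hr plating, co-stimulated with T3 at 1 nM final, incubated 23.5 h at 37 C. Viability measured in the same wells by CellTiter-Fluor fluorescence after 30 min further at 37 C.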

[8] = system: thyroid hormone receptor (rat, GH3 cells); assay: qHTS assay to identify small molecule agonists of the thyroid receptor (TR) signaling pathway (AID 743066; calls by dose curve)
[9] = target: Estrogen receptor (Homo sapiens) (UniProt P03372); assay: qHTS assay to identify small molecule antagonists of the estrogen receptor alpha (ER-alpha) signaling pathway (AID 743069; active = well fitted curve in the direction sought with a large enough effect in the signal ratio in the repeat runs, not every such curve was filed as active; inconclusive = weak or mixed curves, or effect the other way; inactive = no such curve, though single readings can be large or run the other way; the % refers to the signal ratio; note: potency is the fitted concentration of half-maximal effect)
How it was run: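 HEK293 ER-alpha-UAS-bla GripTite cells, held overnight in 2% charcoal-stripped FBS, 5,000 cells/well, preincubated 4 h, then compound plus 17beta-estradiol for 18 h at 37C. Beta-lactamase read by LiveBLAzer B/G FRET substrate, 2 h at room temperature.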

[10] = qHTS assay to identify small molecule antagonists of the estrogen receptor alpha (ER-alpha) signaling pathway - cell viability counter screen (AID 743074; calls by dose curve;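 note: HEK293 cells carrying ER-alpha-UAS-bla reporter stimulated with 17beta-estradiol; nearly all actives have a fitted effect of over 45% in size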)
[11] = target: Estrogen receptor (Homo sapiens) (UniProt P03372); assay: qHTS assay to identify small molecule agonists of the estrogen receptor alpha (ER-alpha) signaling pathway (AID 743075; calls by dose curve; note: potency is the fitted concentration of half-maximal effect)
[12] = target: Estrogen receptor (Homo sapiens) (UniProt P03372); assay: qHTS assay to identify small molecule agonists of the estrogen receptor alpha (ER-alpha) signaling pathway using the BG1 cell line (AID 743079); note: nearly all actives have a fitted effect of over 20% in size; note: potency is the fitted concentration of half-maximal effect
[13] = qHTS assay to identify small molecule antagonists of the estrogen receptor alpha (ER-alpha) signaling pathway using the BG1 cell line (AID 743080; calls by dose curve;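 note: BG1 cells stimulated with 17beta-estradiol alongside compound; series mostly up to about 70 µM; nearly all actives have a fitted effect of over 25% in size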)
How it was run: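 Luminescence from a 4×ERE-luciferase reporter in BG1-Luc-4E2 cells served as read-out. Cells, pre-cultured 5 days in stripped-serum phenol-red-free medium, were exposed to compound with 17beta-estradiol co-stimulation for 21.5 h at 37 C.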

[14] = qHTS assay to identify small molecule antagonists of the estrogen receptor alpha (ER-alpha) signaling pathway using the BG1 cell line - cell viability counter screen (AID 743081);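 note: compound given together with 17beta-estradiol as the ER stimulus; nearly all actives have a fitted effect of over 45% in size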; note: potency is the fitted concentration of half-maximal effect
Aromatase (Homo sapiens) = Aromatase (Homo sapiens) (UniProt P11511); assay: qHTS assay to identify aromatase inhibitors (AID 743083); note: series mostly up to about 70 µM; nearly all actives have a fitted effect of over 55% in size
[15] = qHTS assay to identify small molecule antagonists of the thyroid receptor (TR) signaling pathway (AID 743065); note: nearly all actives have a fitted effect of over 55% in size; note: potency is the fitted concentration of half-maximal effect
How it was run: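 GH3.TRE-Luc rat pituitary cells (two TREs driving luciferase) were dosed with compound, then stimulated with 1 nM T3 (final) for 23.5 h at 37 C. ONE-Glo luminescence was the read-out, with CellTiter-Fluor fluorescence as the cytotoxicity counter-screen.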

Measured: Potency

Sequence of Aromatase (Homo sapiens) (P11511 whole entry, looked up): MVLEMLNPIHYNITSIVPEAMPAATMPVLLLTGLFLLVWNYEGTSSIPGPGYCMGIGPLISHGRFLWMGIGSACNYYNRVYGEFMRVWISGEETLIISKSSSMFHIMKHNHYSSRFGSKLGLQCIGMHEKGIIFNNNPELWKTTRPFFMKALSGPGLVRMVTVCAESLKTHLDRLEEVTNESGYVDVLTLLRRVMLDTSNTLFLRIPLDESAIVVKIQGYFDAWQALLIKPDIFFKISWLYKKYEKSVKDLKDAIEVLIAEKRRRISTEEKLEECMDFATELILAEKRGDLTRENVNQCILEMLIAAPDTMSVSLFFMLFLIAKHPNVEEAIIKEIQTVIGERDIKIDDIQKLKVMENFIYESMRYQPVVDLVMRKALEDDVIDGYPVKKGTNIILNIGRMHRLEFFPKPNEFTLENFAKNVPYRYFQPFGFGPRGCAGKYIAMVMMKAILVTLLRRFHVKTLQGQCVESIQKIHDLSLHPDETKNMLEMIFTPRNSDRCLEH
Sequence of Estrogen receptor (Homo sapiens) (P03372 whole entry, looked up): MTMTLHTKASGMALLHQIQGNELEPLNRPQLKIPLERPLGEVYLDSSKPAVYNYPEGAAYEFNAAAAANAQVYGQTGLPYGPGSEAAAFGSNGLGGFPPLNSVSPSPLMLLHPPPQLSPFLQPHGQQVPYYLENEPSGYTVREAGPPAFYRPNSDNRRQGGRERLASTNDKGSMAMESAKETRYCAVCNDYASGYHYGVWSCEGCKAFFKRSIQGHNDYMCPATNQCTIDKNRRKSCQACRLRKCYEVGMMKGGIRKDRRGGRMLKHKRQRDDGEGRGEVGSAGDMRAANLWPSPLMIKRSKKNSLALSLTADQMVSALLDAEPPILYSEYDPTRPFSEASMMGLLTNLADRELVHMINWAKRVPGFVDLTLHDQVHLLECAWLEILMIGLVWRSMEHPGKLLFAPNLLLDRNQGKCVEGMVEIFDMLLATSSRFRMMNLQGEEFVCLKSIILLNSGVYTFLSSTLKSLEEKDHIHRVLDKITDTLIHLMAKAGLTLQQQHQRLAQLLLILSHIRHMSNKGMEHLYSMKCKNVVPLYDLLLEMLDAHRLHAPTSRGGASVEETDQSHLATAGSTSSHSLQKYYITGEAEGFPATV

Cn1cc[n+](C)c1 (tested in a mixture with another compound)
not listed: [15]
inactive: all other assays above

O=[N+]([O-])c1ccccc1CCl
not listed: [13] | [15]
inactive: all other assays above

CCOP(O)OCC
not listed: [9] | [10] | [11] | [12] | [13]
inactive: all other assays above

CCCCN=C=O
not listed: [9] | [10] | [11] | [12] | [13]
inactive: all other assays above

CC(C)(Cl)[N+](=O)[O-]
not listed: [9] | [11] | [12] | [13]
inactive: all other assays above

O=C(N[C@H](c1ccccc1)[C@@H]1CN2CCC1CC2)c1c(Cl)ccc(C(F)(F)F)c1Cl
inactive: [1] | [5] | [6] | [10]
active: [2] 22 µM | [3] 39.2 µM | [4] 24.7 µM | [7] 15.6 µM | [15] 39.2 µM

Clc1cccc2ccccc12
not listed: [9] | [11] | [12] | [13]
inactive: all other assays above

COc1c(C(C)(C)C)cc([N+](=O)[O-])c(C)c1[N+](=O)[O-]
active: [11] 48.6 µM [activator]
not listed: Aromatase (Homo sapiens) | [15]
inactive: all other assays above

CC1C(=O)C[C@]2(C(C)C)C[C@H]12 (stereo partly specified)
not listed: [9] | [10] | [11] | [12] | [13]
inactive: all other assays above

CN1C(=O)NC(=O)C(C)(C2=CCCCC2)C1=O (stereo unspecified)
not listed: [9] | [11] | [12] | [13]
inactive: all other assays above

CCCCCCCCOC(=O)c1ccc(C(=O)OCCCCCCCC)c(C(=O)OCCCCCCCC)c1
not listed: [9] | [11] | [12] | [13]
inactive: all other assays above

O=Cc1ccc(Cl)cc1Cl
not listed: [9] | [11] | [12] | [13]
inactive: all other assays above

O=[Se]=O
inactive: [1] | [5] | [7] | [8] | [11] | Aromatase (Homo sapiens)
active: [2] 0.541 µM | [3] 0.341 µM | [4] 0.242 µM | [6] 19.2 µM | [9] 6.12 µM [inconclusive] | [14] 19.2 µM

c1ccc(CN2CCNCC2)cc1
not listed: [9] | [11] | [12] | [13] | Aromatase (Homo sapiens)
inactive: all other assays above

O=C=Nc1ccc(Cl)cc1
active: [2] 27.3 µM | [3] 54.5 µM | [4] 27.3 µM | [9] 3.47 µM [inhibitor]
not listed: [12] | [13]
inactive: all other assays above

Cn1sc(Cl)cc1=O
inactive and 54.5 µM (active): [4]
inactive and 21.7 µM (active): [3]
inactive and 19.3 µM (active): [2]
active: [7] 68.6 µM
not listed: [15]
inactive: all other assays above

C=CC(=O)OC
not listed: [9] | [11] | [12] | [13]
inactive: all other assays above

ClCC(Br)CBr (stereo unspecified)
not listed: [15]
inactive: all other assays above

Cc1ccc(N)cc1C
active: [12] 49 µM
not listed: [7] | [15]
inactive: all other assays above

CC(O)(CS(=O)(=O)c1ccc(F)cc1)C(=O)Nc1ccc(C#N)c(C(F)(F)F)c1 (stereo unspecified)
active: [2] 26.6 µM | [3] 10.6 µM and 28.3 µM | [4] 23.7 µM and 28.3 µM
not listed: [9] | [13] | [15]
inactive: all other assays above
